{"source": "ChEMBL document CHEMBL3988442", "about": "“University of Dundee, Small-Polar-MMV Screening Library” (2021)"}
{"target": "AMP-activated protein kinase, AMPK (Homo sapiens) (UniProt P54646+O43741+P54619+Q9UGJ0+Q9Y478+Q13131+Q9UGI9)", "test": "AMP-dependent Kinase enzyme assay. An in vitro enzyme assay that detects ADP turnover that is directly proportional to AMPK activity. This uses naive AMPK that is activated during the assay with MK-8722", "type": "functional", "set-up": "scale not given: direction of the effect not stated beside the values", "settings": "30 µM", "units": {"Percent Effect": "%"}}
{"smiles": "CN(C)c1cc2c(nn1)CCN(C(=O)C1CCc3ccccc31)C2", "note": "(stereo not drawn)", "Percent Effect": -21.4}
{"smiles": "Cc1nnc2n1CCN(C(=O)c1cn(-c3ccccc3Cl)nn1)C2", "Percent Effect": -1.29}
{"smiles": "Cc1cccnc1NC(=O)NC(C)Cn1cccn1", "note": "(stereo not drawn)", "Percent Effect": 7.9}
{"smiles": "O=C(NCCNC(=O)N1CCC(c2ccccc2)C1)C1CC1", "note": "(stereo not drawn)", "Percent Effect": -5.02}
{"smiles": "COc1ccnc(N2CCN(C(=O)Cc3ccc(C#N)cc3)CC2)n1", "Percent Effect": -3.06}
{"smiles": "CN(C(=O)NCCCN1CCCC1)C1CCN(c2ccccc2)C1=O", "note": "(stereo not drawn)", "Percent Effect": 2.15}
{"smiles": "Fc1ccc(CNCC2OCCc3cn(CC4CC4)nc32)cc1", "note": "(stereo not drawn)", "Percent Effect": 12.4}
{"smiles": "CC1CCCCN1CCNC(=O)c1ccn(-c2ccc(F)cc2)n1", "note": "(stereo not drawn)", "Percent Effect": 3.92}
{"smiles": "Cc1ccc(NC(=O)N2CCOC(C)C2)cc1Cl", "note": "(stereo not drawn)", "Percent Effect": -5.38}
{"smiles": "Cc1ccc(CN(Cc2ccccn2)C2CC(C)(C)NC(C)(C)C2)s1", "Percent Effect": 8.17}
{"smiles": "CN(C)c1ncccc1CNC(=O)N1CCCC1CN1CCCCC1", "note": "(stereo not drawn)", "Percent Effect": -3.23}
{"smiles": "Cc1nn(CCO)c(C)c1CNC1CCc2c(Cl)cccc21", "note": "(stereo not drawn)", "Percent Effect": -5.26}
{"smiles": "CCc1nc(C(=O)N2CCN(C)CC2C)nn1-c1ccccc1Cl", "note": "(stereo not drawn)", "Percent Effect": 15.7}
{"smiles": "O=C(Cc1ccsc1)N1CCCC(c2n[nH]c3nccnc23)C1", "note": "(stereo not drawn)", "Percent Effect": 11.9}
{"smiles": "CN(C)CC(=O)N1CCCC2(CCC(=O)N(CCc3c[nH]cn3)C2)C1", "note": "(stereo not drawn)", "Percent Effect": -0.193}
{"smiles": "CCc1n[nH]c(C2CN(C(=O)c3csnn3)CCO2)n1", "note": "(stereo not drawn)", "Percent Effect": 0.934}
{"smiles": "COc1cccc(CCNC(=O)CN2CCN(C)CC2C)c1", "note": "(stereo not drawn)", "Percent Effect": -4.34}
{"smiles": "Oc1ccc(N2CCN(Cc3cc4c(cc3Br)OCCO4)CC2)cc1", "Percent Effect": 44.8}
{"smiles": "CC(C)OCCN(Cc1cccc(O)c1)C1CCC(O)CC1", "note": "(stereo not drawn)", "Percent Effect": -1.14}
{"smiles": "O=C(CCN1CCCC1C1CCCCC1)N1CCc2sccc2C1", "note": "(stereo not drawn)", "Percent Effect": 11.2}
{"smiles": "Cc1cnn(CC2CCCN2Cc2cc(=O)n3cccc(C)c3n2)c1", "note": "(stereo not drawn)", "Percent Effect": -3.73}
{"smiles": "CCc1noc(C2CCCCN2C(=O)c2ccoc2C)n1", "note": "(stereo not drawn)", "Percent Effect": -0.569}
{"smiles": "CCc1noc(C(C)N2CCN(Cc3nc(C)c(C)o3)CC2)n1", "note": "(stereo not drawn)", "Percent Effect": 6.83}
{"smiles": "Cc1nn(C)c(C)c1C1CCCN1C(=O)c1cc[nH]n1", "note": "(stereo not drawn)", "Percent Effect": 5.29}
{"smiles": "CNC(=O)C1Cn2ccnc2C2(CCN(Cc3cccc(C)n3)CC2)O1", "note": "(stereo not drawn)", "Percent Effect": 2.26}
{"smiles": "CN(Cc1ccc(N2CCCCC2)cc1)Cc1noc(C(C)(C)C)n1", "Percent Effect": -0.29}
{"smiles": "O=C(Cc1ccc2c(c1)OCCO2)NC1CCCC1", "Percent Effect": 2.67}
{"smiles": "CC(C)NC(=O)c1ccc2c(c1)nc1n2CCN(c2ccccc2)C1", "Percent Effect": 16.6}
{"smiles": "CCN(CC)C(=O)CCNc1cncc(-n2nc(C)cc2C)n1", "Percent Effect": 3.1}
{"smiles": "CCn1nc(CC(C)C)cc1C(=O)N1CC[C@@H](O)C1", "Percent Effect": -5.58}
{"smiles": "O=C(c1ccsc1)N1CCc2c(CNc3ncccn3)n[nH]c2C1", "Percent Effect": 4.32}
{"smiles": "Cc1ncsc1CN1C[C@H](C(=O)N2CCCO2)[C@@H]2CCO[C@@H]2C1", "Percent Effect": -4.3}
{"smiles": "CC(C)OCC(=O)N1CCCN(Cc2ccc(C#N)cc2)CC1", "Percent Effect": 4.09}
{"smiles": "Cc1cc2n(n1)CC(CNCc1ccnc(-n3ccnc3C)c1)CN2", "note": "(stereo not drawn)", "Percent Effect": -14.2}
{"smiles": "CCS(=O)(=O)N1CCC(c2nnc(CN3CCCC3)n2C2CC2)CC1", "Percent Effect": -4.77}
{"smiles": "O=C(NCCc1ccccn1)NC1CCN(c2ncccn2)CC1", "Percent Effect": 1.28}
{"smiles": "CCO[C@@H]1CO[C@@]2(CCCN(C(=O)COc3ccccc3OC)C2)C1", "Percent Effect": 3.83}
{"smiles": "O=C(c1ccc2c(c1)COC2)N1CCN(CC2CC2)CC1", "Percent Effect": -1.47}
{"smiles": "CN(Cc1ccc(F)cc1)CC1(O)CCCN(CC(C)(C)C)C1=O", "note": "(stereo not drawn)", "Percent Effect": -3.53}
{"target": "Sialic acid-binding Ig-like lectin 9 (Homo sapiens) (UniProt Q9Y336)", "sequence (Q9Y336 whole entry)": "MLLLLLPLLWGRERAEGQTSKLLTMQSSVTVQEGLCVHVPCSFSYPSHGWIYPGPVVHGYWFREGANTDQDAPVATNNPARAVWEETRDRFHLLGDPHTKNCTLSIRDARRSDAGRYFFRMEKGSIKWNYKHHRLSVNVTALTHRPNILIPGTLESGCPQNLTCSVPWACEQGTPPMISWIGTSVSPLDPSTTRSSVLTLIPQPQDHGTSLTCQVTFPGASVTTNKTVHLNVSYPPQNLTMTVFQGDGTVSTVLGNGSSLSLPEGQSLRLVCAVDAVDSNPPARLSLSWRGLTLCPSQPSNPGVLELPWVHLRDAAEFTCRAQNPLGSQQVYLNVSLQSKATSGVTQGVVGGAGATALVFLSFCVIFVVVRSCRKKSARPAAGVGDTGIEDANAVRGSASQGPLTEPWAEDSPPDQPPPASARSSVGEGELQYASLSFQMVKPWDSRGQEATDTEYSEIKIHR", "test": "Hs-Siglec9 ALPHAscreen SOP 20170721", "set-up": "scale not given: direction of the effect not stated beside the values", "settings": "10 µM", "units": {"Percent Effect": "%"}}
{"smiles": "CN(C)c1cc2c(nn1)CCN(C(=O)C1CCc3ccccc31)C2", "note": "(stereo not drawn)", "Percent Effect": 3.81}
{"smiles": "Cc1nnc2n1CCN(C(=O)c1cn(-c3ccccc3Cl)nn1)C2", "Percent Effect": 1.29}
{"smiles": "Cc1cccnc1NC(=O)NC(C)Cn1cccn1", "note": "(stereo not drawn)", "Percent Effect": 3.8}
{"smiles": "O=C(NCCNC(=O)N1CCC(c2ccccc2)C1)C1CC1", "note": "(stereo not drawn)", "Percent Effect": 22}
{"smiles": "COc1ccnc(N2CCN(C(=O)Cc3ccc(C#N)cc3)CC2)n1", "Percent Effect": 0.369}
{"smiles": "CN(C(=O)NCCCN1CCCC1)C1CCN(c2ccccc2)C1=O", "note": "(stereo not drawn)", "Percent Effect": -4.7}
{"smiles": "Fc1ccc(CNCC2OCCc3cn(CC4CC4)nc32)cc1", "note": "(stereo not drawn)", "Percent Effect": 6.39}
{"smiles": "CC1CCCCN1CCNC(=O)c1ccn(-c2ccc(F)cc2)n1", "note": "(stereo not drawn)", "Percent Effect": 3.77}
{"smiles": "Cc1ccc(NC(=O)N2CCOC(C)C2)cc1Cl", "note": "(stereo not drawn)", "Percent Effect": 4.84}
{"smiles": "Cc1ccc(CN(Cc2ccccn2)C2CC(C)(C)NC(C)(C)C2)s1", "Percent Effect": 7.72}
{"smiles": "CN(C)c1ncccc1CNC(=O)N1CCCC1CN1CCCCC1", "note": "(stereo not drawn)", "Percent Effect": 0.716}
{"smiles": "Cc1nn(CCO)c(C)c1CNC1CCc2c(Cl)cccc21", "note": "(stereo not drawn)", "Percent Effect": 16.9}
{"smiles": "CCc1nc(C(=O)N2CCN(C)CC2C)nn1-c1ccccc1Cl", "note": "(stereo not drawn)", "Percent Effect": -9.77}
{"smiles": "O=C(Cc1ccsc1)N1CCCC(c2n[nH]c3nccnc23)C1", "note": "(stereo not drawn)", "Percent Effect": -1.03}
{"smiles": "CN(C)CC(=O)N1CCCC2(CCC(=O)N(CCc3c[nH]cn3)C2)C1", "note": "(stereo not drawn)", "Percent Effect": 10.6}
{"smiles": "CCc1n[nH]c(C2CN(C(=O)c3csnn3)CCO2)n1", "note": "(stereo not drawn)", "Percent Effect": 4.09}
{"smiles": "COc1cccc(CCNC(=O)CN2CCN(C)CC2C)c1", "note": "(stereo not drawn)", "Percent Effect": -5.98}
{"smiles": "Oc1ccc(N2CCN(Cc3cc4c(cc3Br)OCCO4)CC2)cc1", "Percent Effect": 3.01}
{"smiles": "CC(C)OCCN(Cc1cccc(O)c1)C1CCC(O)CC1", "note": "(stereo not drawn)", "Percent Effect": -7.69}
{"smiles": "O=C(CCN1CCCC1C1CCCCC1)N1CCc2sccc2C1", "note": "(stereo not drawn)", "Percent Effect": -0.447}
{"smiles": "Cc1cnn(CC2CCCN2Cc2cc(=O)n3cccc(C)c3n2)c1", "note": "(stereo not drawn)", "Percent Effect": 28.3}
{"smiles": "CCc1noc(C2CCCCN2C(=O)c2ccoc2C)n1", "note": "(stereo not drawn)", "Percent Effect": 3.61}
{"smiles": "CCc1noc(C(C)N2CCN(Cc3nc(C)c(C)o3)CC2)n1", "note": "(stereo not drawn)", "Percent Effect": 1.87}
{"smiles": "Cc1nn(C)c(C)c1C1CCCN1C(=O)c1cc[nH]n1", "note": "(stereo not drawn)", "Percent Effect": 4}
{"smiles": "CNC(=O)C1Cn2ccnc2C2(CCN(Cc3cccc(C)n3)CC2)O1", "note": "(stereo not drawn)", "Percent Effect": -4.02}
{"smiles": "CN(Cc1ccc(N2CCCCC2)cc1)Cc1noc(C(C)(C)C)n1", "Percent Effect": 2.11}
{"smiles": "O=C(Cc1ccc2c(c1)OCCO2)NC1CCCC1", "Percent Effect": -8.79}
{"smiles": "CC(C)NC(=O)c1ccc2c(c1)nc1n2CCN(c2ccccc2)C1", "Percent Effect": 5.54}
{"smiles": "CCN(CC)C(=O)CCNc1cncc(-n2nc(C)cc2C)n1", "Percent Effect": -3.77}
{"smiles": "CCn1nc(CC(C)C)cc1C(=O)N1CC[C@@H](O)C1", "Percent Effect": 22.7}
{"smiles": "O=C(c1ccsc1)N1CCc2c(CNc3ncccn3)n[nH]c2C1", "Percent Effect": 1.51}
{"smiles": "Cc1ncsc1CN1C[C@H](C(=O)N2CCCO2)[C@@H]2CCO[C@@H]2C1", "Percent Effect": 10.2}
{"smiles": "CC(C)OCC(=O)N1CCCN(Cc2ccc(C#N)cc2)CC1", "Percent Effect": 11.3}
{"smiles": "Cc1cc2n(n1)CC(CNCc1ccnc(-n3ccnc3C)c1)CN2", "note": "(stereo not drawn)", "Percent Effect": -7.03}
{"smiles": "CCS(=O)(=O)N1CCC(c2nnc(CN3CCCC3)n2C2CC2)CC1", "Percent Effect": 9.36}
{"smiles": "O=C(NCCc1ccccn1)NC1CCN(c2ncccn2)CC1", "Percent Effect": 3.94}
{"smiles": "CCO[C@@H]1CO[C@@]2(CCCN(C(=O)COc3ccccc3OC)C2)C1", "Percent Effect": -2.8}
{"smiles": "O=C(c1ccc2c(c1)COC2)N1CCN(CC2CC2)CC1", "Percent Effect": 8.43}
{"smiles": "CN(Cc1ccc(F)cc1)CC1(O)CCCN(CC(C)(C)C)C1=O", "note": "(stereo not drawn)", "Percent Effect": -2.57}
